{
  "source": "paper PMC12864922",
  "about": "“TDP-43 directly inhibits mRNA accumulation in neurites through modulation of mRNA stability”",
  "binders": {"B1": {"name": "ENSMUSG00000032194.229|Kank2 (ssRNA)", "RNA": "GGGAGUUCUACAGUCCGACGAUCGCUUCGAUAUCCGCAUGCUAUCAAGUCUCCCUGUCGUAUCCAGAUCACAGCUGAACCCACUGGGCCUUGGCGCCAAACCUCAGCAGGGCAGCAUUGAGACUCAUGGACUAAAGGAAAGUGUUCACUCUUCUAGACAAGUGGGUCUCUUGGUUUGAUGGAGUCUUACUCCGCUUGAGUUUUGUAGAAGGGGUUUGUCUAAGGCAUAGAGGCUUGGUUGGCAUAAGAAAAUAAGAUGGACAGAUGGAUGGGUGGAUGGAUGGAUGGCUGAUUGAGUGGGUGGCUCUUGCGGUCGCACUAGUGUGGAAUUCUCGGGUGUCAAGG"}, "B2": {"name": "ENSMUSG00000032194.230|Kank2 (ssRNA)", "RNA": "GGGAGUUCUACAGUCCGACGAUCGCUUCGAUAUCCGCAUGCUACUCCCUGUCGUAUCCAGAUCACAGCUGAACCCACUGGGCCUUGGCGCCAAACCUCAGCAGGGCAGCAUUGAGACUCAUGGACUAAAGGAAAGUGUUCACUCUUCUAGACAAGUGGGUCUCUUGGUUUGAUGGAGUCUUACUCCGCUUGAGUUUUGUAGAAGGGGUUUGUCUAAGGCAUAGAGGCUUGGUUGGCAUAAGAAAAUAAGAUGGACAGAUGGAUGGGUGGAUGGAUGGAUGGCUGAUUGAGUGGGUGGGUGGGUCUCUUGCGGUCGCACUAGUGUGGAAUUCUCGGGUGUCAAGG"}, "B3": {"name": "ENSMUSG00000032194.283|Kank2 (ssRNA)", "RNA": "GGGAGUUCUACAGUCCGACGAUCGCUUCGAUAUCCGCAUGCUAAUGGACAGGUGGGUGGAUGGAUGGGUGGACGGAUGAGUGUGGGGUGGGUGGAUGGAUAAAUGAGCAAUGGAUGAGAAACUGGGUUGGCUGGUGGGUAGAUGUCAUGAUGGAGUCUUUGCACGUGUAUGAAACAGAAAACCAAACUUCAGGACAGACAGCUGCUGGUGUCUCUGGAUGCUCACAGCCUAGGGCACAUUUGAAAGGUCGUGCUCUGAGCUGAGCCCUGAGUUCCAGCCUUGUAGCCAGCAAGGGAGUUUAUUCUCUUGCGGUCGCACUAGUGUGGAAUUCUCGGGUGUCAAGG"}, "B4": {"name": "ENSMUSG00000032194.228|Kank2 (ssRNA)", "RNA": "GGGAGUUCUACAGUCCGACGAUCGCUUCGAUAUCCGCAUGCUAGUCCUCUCAAGUCUCCCUGUCGUAUCCAGAUCACAGCUGAACCCACUGGGCCUUGGCGCCAAACCUCAGCAGGGCAGCAUUGAGACUCAUGGACUAAAGGAAAGUGUUCACUCUUCUAGACAAGUGGGUCUCUUGGUUUGAUGGAGUCUUACUCCGCUUGAGUUUUGUAGAAGGGGUUUGUCUAAGGCAUAGAGGCUUGGUUGGCAUAAGAAAAUAAGAUGGACAGAUGGAUGGGUGGAUGGAUGGAUGGCUGAUUGAGUCUCUUGCGGUCGCACUAGUGUGGAAUUCUCGGGUGUCAAGG"}, "B5": {"name": "ENSMUSG00000028439.219|Fam219a (ssRNA)", "RNA": "GGGAGUUCUACAGUCCGACGAUCGCUUCGAUAUCCGCAUGCUAGCAUUCUCCCUGAGCUCCUAAGCAAUUCCCAGGCUUCUCUAGGGCUUCAGUUCUCACAACUGGAAAAUAAAGAGUAGCUGACAUCACCGACAGAGUCUUUUCAUACCAGAAGGAAUUUCUUCACAGGAGUUUCUGCAAAAGACUAUGACAUCUGUGUGUCUGUGGUCUCACGAGGUACCUGGAGGUGUAUGUGCACGGACAUGGGAAGUACGUGAAGAUUUAUUUCGGGAAAAGUGGUGUGUGUGUAGCUGUACUGGGUGCUCUUGCGGUCGCACUAGUGUGGAAUUCUCGGGUGUCAAGG"}, "B6": {"name": "ENSMUSG00000028439.220|Fam219a (ssRNA)", "RNA": "GGGAGUUCUACAGUCCGACGAUCGCUUCGAUAUCCGCAUGCUAUCCCUGAGCUCCUAAGCAAUUCCCAGGCUUCUCUAGGGCUUCAGUUCUCACAACUGGAAAAUAAAGAGUAGCUGACAUCACCGACAGAGUCUUUUCAUACCAGAAGGAAUUUCUUCACAGGAGUUUCUGCAAAAGACUAUGACAUCUGUGUGUCUGUGGUCUCACGAGGUACCUGGAGGUGUAUGUGCACGGACAUGGGAAGUACGUGAAGAUUUAUUUCGGGAAAAGUGGUGUGUGUGUAGCUGUACUGGGUGUCAUGUCUCUUGCGGUCGCACUAGUGUGGAAUUCUCGGGUGUCAAGG"}, "B7": {"name": "ENSMUSG00000032194.287|Kank2 (ssRNA)", "RNA": "GGGAGUUCUACAGUCCGACGAUCGCUUCGAUAUCCGCAUGCUAGUGGACGGAUGAGUGUGGGGUGGGUGGAUGGAUAAAUGAGCAAUGGAUGAGAAACUGGGUUGGCUGGUGGGUAGAUGUCAUGAUGGAGUCUUUGCACGUGUAUGAAACAGAAAACCAAACUUCAGGACAGACAGCUGCUGGUGUCUCUGGAUGCUCACAGCCUAGGGCACAUUUGAAAGGUCGUGCUCUGAGCUGAGCCCUGAGUUCCAGCCUUGUAGCCAGCAAGGGAGUUUAUUUAAGGUUCUGGAAGCAUCAGCUAUCUCUUGCGGUCGCACUAGUGUGGAAUUCUCGGGUGUCAAGG"}, "B8": {"name": "ENSMUSG00000032194.281|Kank2 (ssRNA)", "RNA": "GGGAGUUCUACAGUCCGACGAUCGCUUCGAUAUCCGCAUGCUAAUGAAUGGAUGGAUGGACAGGUGGGUGGAUGGAUGGGUGGACGGAUGAGUGUGGGGUGGGUGGAUGGAUAAAUGAGCAAUGGAUGAGAAACUGGGUUGGCUGGUGGGUAGAUGUCAUGAUGGAGUCUUUGCACGUGUAUGAAACAGAAAACCAAACUUCAGGACAGACAGCUGCUGGUGUCUCUGGAUGCUCACAGCCUAGGGCACAUUUGAAAGGUCGUGCUCUGAGCUGAGCCCUGAGUUCCAGCCUUGUAGCCAGCACUCUUGCGGUCGCACUAGUGUGGAAUUCUCGGGUGUCAAGG"}, "B9": {"name": "ENSMUSG00000028439.221|Fam219a (ssRNA)", "RNA": "GGGAGUUCUACAGUCCGACGAUCGCUUCGAUAUCCGCAUGCUAAGCUCCUAAGCAAUUCCCAGGCUUCUCUAGGGCUUCAGUUCUCACAACUGGAAAAUAAAGAGUAGCUGACAUCACCGACAGAGUCUUUUCAUACCAGAAGGAAUUUCUUCACAGGAGUUUCUGCAAAAGACUAUGACAUCUGUGUGUCUGUGGUCUCACGAGGUACCUGGAGGUGUAUGUGCACGGACAUGGGAAGUACGUGAAGAUUUAUUUCGGGAAAAGUGGUGUGUGUGUAGCUGUACUGGGUGUCAUGUAUGCUGCUCUUGCGGUCGCACUAGUGUGGAAUUCUCGGGUGUCAAGG"}, "B10": {"name": "ENSMUSG00000032194.289|Kank2 (ssRNA)", "RNA": "GGGAGUUCUACAGUCCGACGAUCGCUUCGAUAUCCGCAUGCUAGUGUGGGGUGGGUGGAUGGAUAAAUGAGCAAUGGAUGAGAAACUGGGUUGGCUGGUGGGUAGAUGUCAUGAUGGAGUCUUUGCACGUGUAUGAAACAGAAAACCAAACUUCAGGACAGACAGCUGCUGGUGUCUCUGGAUGCUCACAGCCUAGGGCACAUUUGAAAGGUCGUGCUCUGAGCUGAGCCCUGAGUUCCAGCCUUGUAGCCAGCAAGGGAGUUUAUUUAAGGUUCUGGAAGCAUCAGCUAUGACCCAAAGCACCUCUUGCGGUCGCACUAGUGUGGAAUUCUCGGGUGUCAAGG"}, "B11": {"name": "ENSMUSG00000032194.282|Kank2 (ssRNA)", "RNA": "GGGAGUUCUACAGUCCGACGAUCGCUUCGAUAUCCGCAUGCUAGGAUGGAUGGACAGGUGGGUGGAUGGAUGGGUGGACGGAUGAGUGUGGGGUGGGUGGAUGGAUAAAUGAGCAAUGGAUGAGAAACUGGGUUGGCUGGUGGGUAGAUGUCAUGAUGGAGUCUUUGCACGUGUAUGAAACAGAAAACCAAACUUCAGGACAGACAGCUGCUGGUGUCUCUGGAUGCUCACAGCCUAGGGCACAUUUGAAAGGUCGUGCUCUGAGCUGAGCCCUGAGUUCCAGCCUUGUAGCCAGCAAGGGAGCUCUUGCGGUCGCACUAGUGUGGAAUUCUCGGGUGUCAAGG"}, "B12": {"name": "ENSMUSG00000032194.288|Kank2 (ssRNA)", "RNA": "GGGAGUUCUACAGUCCGACGAUCGCUUCGAUAUCCGCAUGCUAGGAUGAGUGUGGGGUGGGUGGAUGGAUAAAUGAGCAAUGGAUGAGAAACUGGGUUGGCUGGUGGGUAGAUGUCAUGAUGGAGUCUUUGCACGUGUAUGAAACAGAAAACCAAACUUCAGGACAGACAGCUGCUGGUGUCUCUGGAUGCUCACAGCCUAGGGCACAUUUGAAAGGUCGUGCUCUGAGCUGAGCCCUGAGUUCCAGCCUUGUAGCCAGCAAGGGAGUUUAUUUAAGGUUCUGGAAGCAUCAGCUAUGACCCACUCUUGCGGUCGCACUAGUGUGGAAUUCUCGGGUGUCAAGG"}},
  "note": "The full ranking holds about 9,900 sequences; the median of “r (bound/input frequency ratio)” is about 0.7, and the highest 2% start at about 6.5. Shown is part of a subset that was picked to be rich in the highest values.",
  "data": [
    {"molecular_target": "TDP-43 (Homo sapiens, UniProt Q13148 1-414)", "sequence (Q13148 whole entry)": "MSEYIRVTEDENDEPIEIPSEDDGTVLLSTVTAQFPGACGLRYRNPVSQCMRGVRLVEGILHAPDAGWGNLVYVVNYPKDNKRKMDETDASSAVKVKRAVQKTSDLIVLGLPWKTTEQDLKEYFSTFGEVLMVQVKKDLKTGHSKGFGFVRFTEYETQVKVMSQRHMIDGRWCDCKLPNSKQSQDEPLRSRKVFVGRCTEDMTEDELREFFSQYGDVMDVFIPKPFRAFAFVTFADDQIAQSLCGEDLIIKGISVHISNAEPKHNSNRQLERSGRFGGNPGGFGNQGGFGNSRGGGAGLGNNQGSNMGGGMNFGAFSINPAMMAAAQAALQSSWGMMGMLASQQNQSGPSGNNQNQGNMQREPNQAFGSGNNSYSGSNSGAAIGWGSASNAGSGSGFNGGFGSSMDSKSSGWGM", "assay": "RNA Bind-n-Seq with designed 260-mer pool; 25 mM Tris-HCl, 150 mM KCl, 3 mM MgCl2, BSA (printed 500 mg/mL), 20 units/mL SUPERase IN; pH not stated; 500 nM RNA pool, 1 h, 4 C; TDP-43 5, 50, 500 nM; high values mean tight binding", "settings": "protein: recombinant; tags: SBP (GST cleaved off with PreScission; pGEX-GST-SBP)", "how_it_was_run": "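Recombinant SBP-tagged TDP-43 at 5, 50 or 500 nM was captured on streptavidin beads, then incubated 1 h at 4 °C with 500 nM of an in vitro-transcribed 260-nt 3′ UTR oligo pool in 25 mM Tris-HCl, 150 mM KCl, 3 mM MgCl2, BSA and SUPERase IN. Bound RNA was washed, eluted with biotin, reverse transcribed, PCR-amplified and sequenced. Binding is R, each oligo's mapped-read-normalized abundance in the bound sample divided by its abundance in input. Duplicates used two independent protein batches.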", "values": [
      {"binder": "B1", "binding signal": "4.54 R (bound/input frequency ratio)"},
      {"binder": "B2", "binding signal": "4.66 R (bound/input frequency ratio)"},
      {"binder": "B3", "binding signal": "3.66 R (bound/input frequency ratio)"},
      {"binder": "B4", "binding signal": "7.26 R (bound/input frequency ratio)"},
      {"binder": "B5", "binding signal": "1.85 R (bound/input frequency ratio)"},
      {"binder": "B6", "binding signal": "6.53 R (bound/input frequency ratio)"},
      {"binder": "B7", "binding signal": "5.94 R (bound/input frequency ratio)"},
      {"binder": "B8", "binding signal": "6.24 R (bound/input frequency ratio)"},
      {"binder": "B9", "binding signal": "2.59 R (bound/input frequency ratio)"},
      {"binder": "B10", "binding signal": "3.69 R (bound/input frequency ratio)"},
      {"binder": "B11", "binding signal": "6.52 R (bound/input frequency ratio)"},
      {"binder": "B12", "binding signal": "6.68 R (bound/input frequency ratio)"}
    ]}
  ]
}
